# According to PubChem BioAssay (Tox21):
# Values without a mark were called inactive. Records with an inconclusive call do not appear. A call without a number means that no potency is given here. Calls of active or inactive are those of the source. Unless noted, the call rests on the fitted dose curve.
# Tests used:
# [1] = Nuclear factor erythroid 2-related factor 2/antioxidant responsive element (Nrf2/ARE) small molecule agonists: qHTS cell viability counter screen in human keratinocytes (AID 1919968; active means well fitted curve in the direction sought with a large enough effect in the repeat runs; an effect the other way counts as inactive or inconclusive; further: nearly all actives have a fitted effect of over 55% in size; further: potency means the concentration at half of the fitted maximal effect)
# In short: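 Seed 1,500 KeratinoSens cells per well, then incubate 5 h at 37 C/5% CO2. Add compounds in DMSO and incubate 23 h. Add CellTiter-Fluor, wait 1 h and read fluorescence.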
# [2] = target: KiSS-1 receptor (Homo sapiens) (UniProt Q969F8); assay: Human kisspeptin (KISS1R) small molecule agonists, calcium flux assay in KISS1R-HEK293 cells (AID 1920064; active means well fitted curve in the direction sought with a large enough effect in the repeat runs; an effect the other way counts as inactive or inconclusive)
# In short: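 Cells plated and incubated 18 h; dye added, 1 h at 37 C; compounds in DMSO pinned in; signal read at 480/540 nm every second for 3 min. Each compound tested at 15 concentrations in triplicate.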
# [3] = p53 small molecule agonists, cell-based qHTS assay with human liver microsomes (AID 1963577);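 further: p53 response element beta-lactamase reporter cells with liver microsomes plus NADPH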
# In short: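 HLM-supplemented p53RE-bla reporter assay: 16 h compound exposure at 37 C, microsomes and NADPH each 0.5 mg/mL final, read by fluorescence intensity.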
# [4] = p53 small molecule agonists, cell-based qHTS assay with human liver microsomes: qHTS cell viability counter screen (AID 1963579); further: nearly all actives have a fitted effect of over 45% in size; further: potency means the concentration at half of the fitted maximal effect
# In short: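 Viability of p53RE-bla cells is measured as CellTiter-Glo luminescence following a 16 h, 37 C incubation with compound, liver microsomes from human donors and NADPH.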
# [5] = p53 small molecule agonists, cell-based qHTS assay with rat liver microsomes: qHTS cell viability counter screen (AID 1963580); further: nearly all actives have a fitted effect of over 45% in size; further: potency means the concentration at half of the fitted maximal effect
# In short: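 Intracellular ATP, by CellTiter-Glo luminescence, defines viability. HCT-116 p53RE-bla cells, 4,000 per well, were compound-treated in the presence of rat liver microsomes and NADPH for 16 h at 37 C.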
# [6] = p53 small molecule agonists, cell-based qHTS assay: qHTS cell viability counter screen (AID 1963581); further: nearly all actives have a fitted effect of over 45% in size; further: potency means the concentration at half of the fitted maximal effect
# In short: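 Cells: HCT-116 with p53 response element-driven beta-lactamase. Treatment: 16 h, 37 C, compounds in DMSO. Read: CellTiter-Glo luminescence after 30 min RT.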
# [7] = p53 small molecule agonists, cell-based qHTS assay (AID 1963582; active means well fitted activation curve with a large enough effect in the signal ratio in the repeat runs, not every such curve was filed as active; the % refers to the signal ratio)
# In short: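 Quantitative HTS in p53RE-bla cells: after a 5 h settling period, compounds delivered in DMSO were left on cells for 16 h at 37 C, and reporter induction was measured as fluorescence following 2 h substrate loading.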
# [8] = target: 5-hydroxytryptamine receptor 2A (Homo sapiens) (UniProt P28223); assay: 5-hydroxytryptamine receptor 2A (HTR2A) small molecule antagonists, cell-based qHTS assay (AID 1963586); further: nearly all actives have a fitted effect of over 45% in size; further: potency means the concentration at half of the fitted maximal effect
# In short: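 Antagonist-mode intracellular calcium assay: DOI (4 nM) added after 5 min compound pre-incubation at room temperature to dye-loaded HTR2A-CHO cells. Fluorescence followed for 3 min, sampled every second.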
# [9] = target: 5-hydroxytryptamine receptor 2A (Homo sapiens) (UniProt P28223); assay: 5-hydroxytryptamine receptor 2A (HTR2A) small molecule agonists, cell-based qHTS assay (AID 1963587); further: nearly all actives have a fitted effect of over 30% in size; further: potency means the concentration at half of the fitted maximal effect
# In short: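 Kinetic calcium-flux fluorescence (2 min, 1 sec intervals) after compound addition in agonist mode. HTR2A-CHO cells were cultured 18 h, then dye-loaded 1 h at 37 C.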
# [10] = target: Muscarinic acetylcholine receptor M1 (Homo sapiens) (UniProt P11229); assay: Cholinergic receptor muscarinic 1 (CHRM1) small molecule antagonists, cell-based qHTS assay (AID 1963588); further: nearly all actives have a fitted effect of over 40% in size
# In short: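 CHRM1-CHO calcium-flux assay, antagonist mode. Cells were seeded 18 h, dye-loaded 1 h at 37 C and given compound for 5 min at RT, then acetylcholine was added at 50nM. FDSS fluorescence was read 3 min; 15 concentrations, three runs.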
# [11] = target: Muscarinic acetylcholine receptor M1 (Homo sapiens) (UniProt P11229); assay: Cholinergic receptor muscarinic 1 (CHRM1) small molecule agonists, cell-based qHTS assay (AID 1963589); further: nearly all actives have a fitted effect of over 35% in size; further: potency means the concentration at half of the fitted maximal effect
# In short: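 Agonist-mode qHTS in CHO cells stably carrying human muscarinic M1. Intracellular calcium is tracked by fluorescence every second after compound transfer; each compound runs at 15 concentrations in three independent runs.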
# [12] = cAMP Responsive Elements (CRE) small molecule antagonists, cell-based qHTS assay (AID 1963591; active means well fitted inhibition curve with a large enough effect in the signal ratio in the repeat runs, not every such curve was filed as active; the % refers to the signal ratio)
# In short: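 Antagonist mode: test compounds are co-incubated with the adenylyl cyclase activator NKH477 (0.25 uM final) on CRE-bla HEK293T cells for 3 h at 37 °C, followed by LiveBLAzer substrate loading.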
# [13] = target: Beta-2 adrenergic receptor (Homo sapiens) (UniProt P07550); assay: Adrenergic beta2 receptor (ADRB2) small molecule antagonists, cell-based qHTS assay (AID 1963592); further: series mostly up to about 92 µM; nearly all actives have a fitted effect of over 50% in size
# In short: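 Cells (CHO, stable ADRB2 overexpression) incubated 18-20hr at 37C; compounds added from DMSO; agonist mix (1nM isoproterenol, 100uM IBMX, 25uM Ro-20-1724) added; 0.5hr RT; d2-cAMP and anti-cAMP-cryptate added; 1hr RT; 665/615 nm read.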
# [14] = target: Beta-2 adrenergic receptor (Homo sapiens) (UniProt P07550); assay: Adrenergic beta2 receptor (ADRB2) small molecule agonists, cell-based qHTS assay (AID 1963593);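 further: CHO cells stably overexpressing human ADRB2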
# In short: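 CHO cells stably over-expressing ADRB2 were plated overnight at 37C, then dosed with compounds plus a stimulation mix containing 100uM IBMX and 25uM Ro-20-1724 for 0.5hr at room temperature. cAMP was measured by HTRF competition, 1hr.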
# [15] = target: D(2) dopamine receptor (Homo sapiens) (UniProt P14416); assay: Dopamine D2 receptor (DRD2) small molecule agonists, cell-based qHTS assay (AID 1963594); further: nearly all actives have a fitted effect of over 35% in size
# In short: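 cAMP accumulation in DRD2-HEK293 cells measured by HTRF after 1 h detection; compounds added 10 min before NKH477 (200nM […]) forskolin-analogue stimulation, 30 min at room temperature, with Ro20-1724 present at 0.1 mM final.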
# [16] = G protein-coupled receptor (GPCR) small molecule agonists, calcium flux assay: HEK293 wild type cell line counter screen (AID 1920065)
# In short: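 Counter-screen of the Tox21 10K library for non-specific calcium release: dye-loaded cells received compounds in DMSO and were monitored by kinetic fluorescence (480/540 nm, 3 min). Fifteen concentrations, run in triplicate.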
# [17] = cAMP Responsive Elements (CRE) small molecule agonists, cell-based qHTS assay (AID 1963590)
# In short: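 Agonist mode qHTS in CRE-bla HEK 293T cells: compounds dosed from DMSO for 3 h at 37 C/5% CO2, followed by LiveBLAzer B/G FRET substrate for 2 h at room temperature.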
# [18] = target: D(2) dopamine receptor (Homo sapiens) (UniProt P14416); assay: Dopamine D2 receptor (DRD2) small molecule antagonists, cell-based qHTS assay (AID 1963595; active means well fitted inhibition curve with a large enough effect in the signal ratio in the repeat runs, with a control signal flat; the % refers to the signal ratio; further: potency means the concentration at half of the fitted maximal effect)
# In short: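 HEK293 cells stably expressing DRD2 were preincubated with 0.1 mM Ro20-1724, then with compound for 10 min at room temperature. Cells were stimulated with 200 nM NKH477 plus 12 nM quinpirole for 30 min, and cAMP was read by HTRF.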
# [19] = p53 small molecule agonists, cell-based qHTS assay with rat liver microsomes (AID 1963578)
# In short: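 Quantitative HTS of the Tox21 10K library: p53RE-bla cells, rat liver microsomes plus NADPH at 0.5 mg/mL final each, 16 h at 37 C, beta-lactamase fluorescence detection.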
# Chain of KiSS-1 receptor (Homo sapiens) (Q969F8 whole entry, looked up): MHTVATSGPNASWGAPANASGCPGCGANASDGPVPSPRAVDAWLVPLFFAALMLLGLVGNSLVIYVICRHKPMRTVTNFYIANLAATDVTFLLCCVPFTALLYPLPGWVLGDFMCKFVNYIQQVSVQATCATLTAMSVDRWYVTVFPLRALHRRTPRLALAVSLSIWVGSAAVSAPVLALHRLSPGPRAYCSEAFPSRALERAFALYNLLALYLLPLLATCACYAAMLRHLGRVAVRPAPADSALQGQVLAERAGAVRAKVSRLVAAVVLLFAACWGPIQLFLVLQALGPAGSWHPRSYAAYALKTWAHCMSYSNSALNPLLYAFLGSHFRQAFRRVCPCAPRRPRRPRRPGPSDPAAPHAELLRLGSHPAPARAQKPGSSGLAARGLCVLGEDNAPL
# Chain of 5-hydroxytryptamine receptor 2A (Homo sapiens) (P28223 whole entry, looked up): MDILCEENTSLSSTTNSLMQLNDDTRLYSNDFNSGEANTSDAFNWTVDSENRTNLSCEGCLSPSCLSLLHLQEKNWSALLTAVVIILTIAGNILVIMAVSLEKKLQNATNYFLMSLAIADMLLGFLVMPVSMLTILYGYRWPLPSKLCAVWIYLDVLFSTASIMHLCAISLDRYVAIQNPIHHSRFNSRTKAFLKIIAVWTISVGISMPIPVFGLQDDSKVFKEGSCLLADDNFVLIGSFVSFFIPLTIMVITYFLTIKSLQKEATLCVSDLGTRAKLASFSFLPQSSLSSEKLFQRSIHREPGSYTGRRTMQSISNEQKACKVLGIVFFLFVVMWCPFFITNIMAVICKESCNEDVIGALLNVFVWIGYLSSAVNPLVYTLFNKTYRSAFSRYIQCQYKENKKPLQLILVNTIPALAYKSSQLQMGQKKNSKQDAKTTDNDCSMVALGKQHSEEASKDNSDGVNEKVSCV
# Chain of D(2) dopamine receptor (Homo sapiens) (P14416 whole entry, looked up): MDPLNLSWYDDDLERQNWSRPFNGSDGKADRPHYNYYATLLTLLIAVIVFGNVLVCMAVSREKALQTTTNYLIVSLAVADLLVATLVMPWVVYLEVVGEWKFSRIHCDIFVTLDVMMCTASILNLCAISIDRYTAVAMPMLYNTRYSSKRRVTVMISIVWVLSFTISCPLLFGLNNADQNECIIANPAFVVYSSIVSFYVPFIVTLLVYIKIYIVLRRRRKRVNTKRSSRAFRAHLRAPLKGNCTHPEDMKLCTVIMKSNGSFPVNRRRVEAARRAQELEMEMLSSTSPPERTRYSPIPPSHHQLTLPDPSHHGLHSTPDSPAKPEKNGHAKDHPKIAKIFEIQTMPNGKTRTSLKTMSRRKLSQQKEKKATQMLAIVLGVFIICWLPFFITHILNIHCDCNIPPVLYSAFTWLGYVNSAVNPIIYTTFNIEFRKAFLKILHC
# Chain of Muscarinic acetylcholine receptor M1 (Homo sapiens) (P11229 whole entry, looked up): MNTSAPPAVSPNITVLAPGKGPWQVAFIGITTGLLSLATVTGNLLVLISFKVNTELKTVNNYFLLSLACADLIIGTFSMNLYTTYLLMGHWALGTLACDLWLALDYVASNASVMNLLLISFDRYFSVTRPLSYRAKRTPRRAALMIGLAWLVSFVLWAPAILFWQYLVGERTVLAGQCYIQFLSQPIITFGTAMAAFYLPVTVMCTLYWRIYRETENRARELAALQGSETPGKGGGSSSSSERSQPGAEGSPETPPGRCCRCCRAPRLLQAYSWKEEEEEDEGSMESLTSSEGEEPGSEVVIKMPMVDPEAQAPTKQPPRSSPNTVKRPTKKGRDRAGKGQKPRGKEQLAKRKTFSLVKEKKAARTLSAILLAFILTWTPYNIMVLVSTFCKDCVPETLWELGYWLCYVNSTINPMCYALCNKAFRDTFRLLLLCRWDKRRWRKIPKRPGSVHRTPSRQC
# Chain of Beta-2 adrenergic receptor (Homo sapiens) (P07550 whole entry, looked up): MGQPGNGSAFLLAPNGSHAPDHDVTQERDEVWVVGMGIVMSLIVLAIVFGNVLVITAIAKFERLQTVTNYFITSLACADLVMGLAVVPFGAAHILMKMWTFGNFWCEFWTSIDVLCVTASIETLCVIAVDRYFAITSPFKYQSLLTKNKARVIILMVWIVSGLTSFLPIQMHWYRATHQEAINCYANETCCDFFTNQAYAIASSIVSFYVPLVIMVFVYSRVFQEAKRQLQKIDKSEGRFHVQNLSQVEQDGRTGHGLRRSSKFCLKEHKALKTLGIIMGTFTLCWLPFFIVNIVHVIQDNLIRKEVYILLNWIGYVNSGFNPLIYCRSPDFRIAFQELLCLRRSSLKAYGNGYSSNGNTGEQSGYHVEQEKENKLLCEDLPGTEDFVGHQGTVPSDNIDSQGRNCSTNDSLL
SMILES,Potency [1],Potency [2],Potency [3],Potency [4],Potency [5],Potency [6],Potency [7],Potency [8],Potency [9],Potency [10],Potency [11],Potency [12],Potency [13],Potency [14],Potency [15],Potency [16],Potency [17],Potency [18],Potency [19]
CCOC(=O)COc1ccc(Cl)cc1Cl,inactive,inactive,inactive,inactive,inactive,inactive,inactive,inactive,inactive,inactive,inactive,inactive,inactive,inactive,inactive,–,–,–,–
C=C(C)C(=O)OCCCCOC(=O)C(=C)C,inactive,inactive,–,inactive,inactive,inactive,–,inactive,–,inactive,inactive,inactive,inactive,–,inactive,inactive,inactive,inactive,–
CNC(C)Cc1ccc2c(c1)OCO2 (stereo unspecified),inactive,inactive,inactive,inactive,inactive,inactive,inactive,1030 nM (active),602 nM (active),inactive,inactive,inactive,–,–,inactive,–,inactive,inactive,inactive
CCOP(=O)(NC(C)C)Oc1ccc(SC)c(C)c1 (stereo unspecified),inactive,inactive,–,–,inactive,–,inactive,inactive,–,–,inactive,–,–,–,–,inactive,–,inactive,–
COC(=O)C(C)Oc1ccc(Oc2ccc(Cl)cc2Cl)cc1 (stereo unspecified),inactive,–,–,inactive,inactive,inactive,–,inactive,inactive,–,inactive,inactive,–,inactive,inactive,inactive,inactive,inactive,–
CN1C(=O)COc2c(C(=O)NC3CN4CCC3CC4)cc(Cl)cc21 (stereo unspecified),inactive,inactive,–,inactive,inactive,inactive,–,–,–,–,–,–,inactive,–,inactive,inactive,inactive,inactive,–
CC(C)(C)NCC(O)c1cc(Cl)c(N)c(C(F)(F)F)c1 (stereo unspecified),inactive,inactive,inactive,inactive,inactive,–,inactive,inactive,inactive,inactive,inactive,inactive,–,–,inactive,inactive,–,–,–
CCOP(=S)(OCC)SCSCC,inactive,inactive,–,inactive,inactive,–,–,inactive,inactive,–,inactive,inactive,inactive,–,inactive,inactive,inactive,–,–
C#CC(C)(C)O,inactive,inactive,–,inactive,–,inactive,–,inactive,–,inactive,inactive,inactive,inactive,inactive,inactive,inactive,inactive,inactive,–
CC(O)C(=O)[O][Hg][c]1ccccc1 (stereo unspecified),1720 nM (active),–,inactive,3630 nM (active),8140 nM (active),2890 nM (active),–,inactive,–,inactive,54900 nM (active),–,–,–,–,inactive,–,2730 nM (active),inactive
